Assay outcomes (PubChem)
Luciferase inh: inhibitors of firefly (Photinus pyralis) luciferase; purified P. pyralis luciferase, luminescence, biochemical; P08659; Potency, µM (doses to about 115 µM), most hits filed as inhibitors; actives 2.5% (n = 76,000); also: nearly all actives have a fitted effect of over 65% in size
Target sequence (P08659 whole entry, looked up): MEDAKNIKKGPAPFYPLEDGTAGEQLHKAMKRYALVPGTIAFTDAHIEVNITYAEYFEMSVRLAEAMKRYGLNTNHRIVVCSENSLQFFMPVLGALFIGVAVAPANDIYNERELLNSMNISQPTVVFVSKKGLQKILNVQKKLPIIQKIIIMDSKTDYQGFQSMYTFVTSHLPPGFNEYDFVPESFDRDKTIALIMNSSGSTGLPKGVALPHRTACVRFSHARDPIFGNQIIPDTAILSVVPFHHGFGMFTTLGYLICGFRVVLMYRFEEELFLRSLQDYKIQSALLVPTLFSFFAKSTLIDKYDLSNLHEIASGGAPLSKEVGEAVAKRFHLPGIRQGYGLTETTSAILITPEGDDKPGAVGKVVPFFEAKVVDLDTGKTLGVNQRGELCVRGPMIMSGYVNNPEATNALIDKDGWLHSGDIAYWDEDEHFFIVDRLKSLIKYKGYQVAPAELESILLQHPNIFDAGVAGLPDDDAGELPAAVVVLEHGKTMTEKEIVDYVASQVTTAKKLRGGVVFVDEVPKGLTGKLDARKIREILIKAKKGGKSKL
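Luminescence read by CCD imager after adding enzyme (10nM final) to wells holding compound, titrated in qHTS. Substrates 10uM each D-luciferin and ATP; buffer 50mM Tris acetate pH 7.5, 10mM Mg acetate, Tween-20, BSA.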
3T3 cytotox: kills NIH 3T3 cells | NIH 3T3 viability, CellTiter-Glo ATP luminescence, 48-72 h | Potency, µM (top dose mostly 96.7 µM), for the others: top-dose activity change, negative = cytotoxicity, hits mostly inhibitors | actives 4.3% (n = 94,000); also: nearly all actives have a fitted effect of over 55% in size
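Mouse fibroblast NIH 3T3 cells, 400 per well, received compound via pintool and were incubated for 48 or 72 hr prior to CellTiter-Glo ATP luminescence measurement.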
hNpr1 antagonist: blocks ANP-stimulated signaling of human Npr1 receptor; HEK293 hNpr1 GloSensor cGMP, ANP-stimulated luminescence; Potency, µM (series often up to 46.3 µM), without a hit: top-dose activity change, negative = inhibition, actives largely listed as inhibitors; actives 1.6% (n = 76,000); P16066; calls by dose curve; also: nearly all actives have a fitted effect of over 60% in size
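Compound pre-incubated 30 min at room temperature on GloSensor-loaded HEK293 cells stably carrying hNpr1 and the pGS-40F cGMP biosensor. Stimulation uses hNppA at 0.1 nM final; luminescence is taken at baseline and 20 min post-agonist.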
HEK293 tox: kills HEK 293 cells | actives 6.6% (n = 94,000) | HEK 293 viability, ATP luminescence (CellTiter-Glo), 48-72 h | Potency, µM (titrated, usually from 115 µM), for inactives: at the highest dose activity change, negative = cytotoxicity, usual class: inhibitors; also: nearly all actives have a fitted effect of over 60% in size
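Pintool-delivered compounds were incubated with HEK 293 cells (250 cells/well) at 37 degree Celsius for 48 or 72 hr. ATP-dependent luminescence (CellTiter-Glo) then reported remaining viable cells.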
Starred values were filed as active, the others as inactive; i = inactive; ? = inconclusive; . = not tested or not shown; [ ] = remark or other dose. An excerpt weighted towards active compounds, which were near 11% of everything screened. Unless noted, calls follow the shape of the dose curve; as a rule, active = well fitted curve in the direction sought with a large enough effect; inconclusive = small, poorly fitted or top-dose-only effect, or another doubt; inactive = no such curve, though single readings can be large; an effect the other way counts as inactive or inconclusive. % is scaled to controls: 0 for no effect and ±100 for the full control effect; potency is read from the fitted curve at half-maximal effect.

SMILES	Luciferase inh	3T3 cytotox	hNpr1 antagonist	HEK293 tox
Cc1cccc(CNC(=O)c2ccc3c(c2)N(C)C2CCCN2C3=O)c1 (centres undefined)	i	?	-7.3%	?
COCCN(C)C(=O)C(C)(C)Oc1nn(Cc2cccc(Cl)c2)c2ccccc12	i	79.4µM*	-21.7%[70.6 µM]	89.1µM*
COc1ncccc1-c1nc(-c2c(C)noc2C)cc2c1cc(-c1ccccc1)n2C	i	25.1µM*	-24.2%[70.6 µM]	28.2µM*
O=C(Nc1ccc(Cl)cc1)N1Cc2[nH]cnc2C[C@H]1c1nc(-c2ccc3ccccc3c2)no1	31.6µM*	?	-2.3%	?
CN(C)C(=O)C(C)(C)Oc1nn(Cc2cccc(Cl)c2)c2ccccc12	i	?	-9.6%[70.6 µM]	79.4µM*
Cc1noc(-c2cccs2)c1C(=O)N1CCC(Cc2ccccc2)CC1	i	?	-16.1%	?
Fc1ccc(-c2ccc3ncc(Nc4cc(F)cc(N5CCOCC5)c4)n3n2)cc1	?	?	?	63.1µM*
CCCN1CC(Oc2ccc(-c3noc(-c4cccnc4)n3)cc2)C1	i	?	-25.0%	?
CCc1nc2c(c(-c3ccc(OC)cc3)n1)CCN(Cc1cccc(NC(C)=O)c1)CC2	.	i	.	i
CNC(=O)c1cc(-c2ccc(C(F)(F)F)cc2)nc2c1cnn2C	.	?	.	-20.2%
CCC1Oc2ccc(NC(=O)Cc3ccc(F)cc3)cc2CN(Cc2ccc(Cl)cc2)C1=O (centres undefined)	i	10µM*	-19.0%	?
CNC(=O)c1cc(C2CC2)nc2c1c(C1CCN([S+](=O)([O-])c3ccc(C)cc3)CC1)nn2C	.	?	.	50.1µM*
COc1ccc(C)cc1NC(=O)c1ccc2c(c1)C(O)CCCCCN2C (centres undefined)	i	?	-17.3%	?
CCN1c2cc(C(=O)Nc3ccc(Cl)c(C)c3)ccc2C(=O)N2CCCCCC21 (centres undefined)	i	?	-0.4%	?
OC[C@@H]1CNC[C@H]1C1CCN(Cc2ccc(Cl)c(F)c2)CC1	i	?	4.8%	39.8µM*
Cc1ccc(C(CC(=O)N2CCc3ccccc3C2)c2cn(C)c3ccccc23)cc1 (centres undefined)	35.5µM*	?	-17.9%	?
COCCc1noc(-c2nc(-c3ccc(OC)cc3)no2)n1	?	-11.1%	-17.2%	?
COc1cccc(CCC(=O)N2CCC(c3nc(C4CCOCC4)no3)C2)c1 (centres undefined)	i	-26.0%	-1.4%	?
CC(=O)Nc1cccc(C(=O)NCCn2ccn3nc(-c4ccc(F)cc4)cc3c2=O)c1	20µM*	?	0.0%	44.7µM*
Cn1c2c(c3cc(F)ccc31)CN(C(=O)Nc1cccc(Cl)c1)CC2	?	20µM*	?	?
CC(C)C[C@@H]1N[C@H](C(=O)NC2CCC2)Cc2cn(Cc3ccncc3)c3cccc1c23	i	79.4µM*	?	?
CCCCCC(=O)N1CC(=O)N(Cc2cccc(F)c2)CC(O)C1 (centres undefined)	.	?	.	2.3%
O=C(NC1CCCN(CCn2nc3n(c2=O)CCCC3)C1)c1ccc(Cl)nc1 (centres undefined)	.	-5.8%	.	3.7%
O=C(NCc1ccccn1)c1ccc2nnc(CC3CC3)n2c1	.	-1.3%[138 µM]	.	i
O=C1Cc2c(-c3cccc(C(F)(F)F)c3)n[nH]c2CN1CCc1ccncc1	i	?	3.2%[70.6 µM]	89.1µM*
SMILES	Luciferase inh	3T3 cytotox	hNpr1 antagonist	HEK293 tox
COc1cccc(-c2cc(C(=O)N3CCC(Cn4cccn4)CC3)[nH]n2)c1	31.6µM*	?	1.1%	-0.5%
CCN1c2cc(C(=O)N3CCN(c4ccccc4F)CC3)ccc2C(=O)N2CCCCC21 (centres undefined)	i	-14.9%	0.0%	?
C#CCNC(=O)c1cccc(-c2ccc(OC)nn2)c1	.	?	.	-7.9%[172 µM]
COc1ccc(Nc2ccnc(N3CCC(N[S+](=O)([O-])c4ccc(C)cc4)CC3)n2)cc1	.	25.1µM*	.	28.2µM*
Cc1ccsc1C(=O)N1CCC2(CC1)NCCc1c2[nH]c2ccccc12	i	-27.4%	-30.5%	44.7µM*
O=C(Nc1ccc2c(c1)OCCO2)c1nn(CC2CC2)c2c1CNCC2	.	-28.1%	.	-5.6%
COc1cccc(-c2cc(C(=O)NCc3cccc(Cl)c3)c3cnn(C)c3n2)c1	.	22.4µM*	.	?
Clc1ccccc1C1(c2ccnc(NCc3ccccc3)n2)CCNCC1	i	25.1µM*	?	?
Cc1oc(C(O)c2ccccc2F)nc1C(=O)Nc1ccc2[nH]ccc2c1 (centres undefined)	63.1µM*	?	-7.9%[70.6 µM]	100µM*
Cc1noc(-c2ccc(OC3CN(C(=O)CN4C(=O)CCC4=O)C3)cc2)n1	.	-21.1%	.	-4.3%
O=C(NCc1ccccc1)c1cn(C2CN(C(=O)c3cccs3)C2)nn1	.	-16.5%	.	-7.2%
CC(C)C[C@@H]1N[C@H](C(=O)NCCOc2ccccc2)Cc2cn(C)c3cccc1c23	i	31.6µM*	-22.3%[70.6 µM]	39.8µM*
O=C(NCC1Cn2cccc2CN1Cc1ccccc1)c1ccccn1 (centres undefined)	.	-22.8%	.	-13.3%
COC(=O)CNC(=O)c1nc2cccnc2n(CC(C)C)c1=O	.	-25.4%[138 µM]	.	-0.3%[172 µM]
